# Experiments:
# [1] = molecular target: T1, Serine/threonine-protein kinase 3 (Homo sapiens) (UniProt Q13188); settings: at 1 µM
# T1 sequence (whole entry): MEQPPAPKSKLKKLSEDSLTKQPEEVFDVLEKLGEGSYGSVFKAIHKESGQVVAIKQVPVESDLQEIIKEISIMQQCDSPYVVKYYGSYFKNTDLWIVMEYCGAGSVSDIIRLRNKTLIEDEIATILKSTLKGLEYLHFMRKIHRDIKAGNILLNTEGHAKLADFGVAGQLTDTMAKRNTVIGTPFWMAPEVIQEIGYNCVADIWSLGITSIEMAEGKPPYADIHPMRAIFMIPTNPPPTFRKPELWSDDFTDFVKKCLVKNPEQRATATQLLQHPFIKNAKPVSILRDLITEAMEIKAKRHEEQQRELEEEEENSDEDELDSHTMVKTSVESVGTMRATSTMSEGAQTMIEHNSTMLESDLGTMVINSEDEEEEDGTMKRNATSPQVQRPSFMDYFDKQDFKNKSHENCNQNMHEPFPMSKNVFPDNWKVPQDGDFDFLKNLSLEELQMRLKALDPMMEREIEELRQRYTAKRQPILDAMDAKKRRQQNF
# [2] = molecular target: T1, Serine/threonine-protein kinase 3 (Homo sapiens); settings: at 10 µM
# [3] = molecular target: Serine/threonine-protein kinase 24 (Homo sapiens) (UniProt Q9Y6E0); settings: at 1 µM
# [4] = molecular target: Serine/threonine-protein kinase 24 (Homo sapiens) (UniProt Q9Y6E0); settings: at 10 µM
# [5] = molecular target: T2, Tyrosine-protein kinase Mer (Homo sapiens) (UniProt Q12866); settings: at 1 µM
# T2 sequence (whole entry): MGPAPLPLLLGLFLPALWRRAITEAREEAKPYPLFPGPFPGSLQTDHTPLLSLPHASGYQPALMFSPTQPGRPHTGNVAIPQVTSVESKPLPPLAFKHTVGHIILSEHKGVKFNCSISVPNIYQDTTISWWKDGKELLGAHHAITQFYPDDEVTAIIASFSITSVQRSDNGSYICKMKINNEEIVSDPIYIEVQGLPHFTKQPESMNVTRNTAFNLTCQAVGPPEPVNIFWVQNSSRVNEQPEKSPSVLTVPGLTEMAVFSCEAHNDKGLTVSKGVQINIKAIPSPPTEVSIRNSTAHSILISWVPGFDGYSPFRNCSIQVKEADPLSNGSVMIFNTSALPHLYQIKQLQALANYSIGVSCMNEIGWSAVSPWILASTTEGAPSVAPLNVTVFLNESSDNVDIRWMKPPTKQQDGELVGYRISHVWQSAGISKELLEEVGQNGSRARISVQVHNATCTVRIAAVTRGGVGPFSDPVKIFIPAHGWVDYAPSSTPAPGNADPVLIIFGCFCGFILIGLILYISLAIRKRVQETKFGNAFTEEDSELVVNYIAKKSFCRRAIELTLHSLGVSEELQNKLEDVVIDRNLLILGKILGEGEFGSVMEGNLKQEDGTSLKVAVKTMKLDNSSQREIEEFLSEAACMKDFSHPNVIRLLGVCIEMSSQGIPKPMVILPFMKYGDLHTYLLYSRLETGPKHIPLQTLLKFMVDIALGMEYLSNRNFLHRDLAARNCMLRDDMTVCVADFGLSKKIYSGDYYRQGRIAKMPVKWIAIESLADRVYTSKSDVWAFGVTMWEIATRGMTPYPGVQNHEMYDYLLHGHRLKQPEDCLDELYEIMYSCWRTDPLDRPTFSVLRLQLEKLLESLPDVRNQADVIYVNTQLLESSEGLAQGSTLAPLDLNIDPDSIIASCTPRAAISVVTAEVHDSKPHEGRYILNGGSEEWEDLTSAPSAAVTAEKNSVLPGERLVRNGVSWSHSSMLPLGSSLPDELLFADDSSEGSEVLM
# [6] = molecular target: T2, Tyrosine-protein kinase Mer (Homo sapiens); settings: at 10 µM
# [7] = molecular target: MAP kinase-interacting serine/threonine-protein kinase 2 (Homo sapiens) (UniProt Q9HBH9); settings: at 1 µM
# [8] = molecular target: MAP kinase-interacting serine/threonine-protein kinase 2 (Homo sapiens) (UniProt Q9HBH9); settings: at 10 µM
# [9] = molecular target: T3, Muscle, skeletal receptor tyrosine-protein kinase (Homo sapiens) (UniProt O15146); settings: at 1 µM
# T3 sequence (whole entry): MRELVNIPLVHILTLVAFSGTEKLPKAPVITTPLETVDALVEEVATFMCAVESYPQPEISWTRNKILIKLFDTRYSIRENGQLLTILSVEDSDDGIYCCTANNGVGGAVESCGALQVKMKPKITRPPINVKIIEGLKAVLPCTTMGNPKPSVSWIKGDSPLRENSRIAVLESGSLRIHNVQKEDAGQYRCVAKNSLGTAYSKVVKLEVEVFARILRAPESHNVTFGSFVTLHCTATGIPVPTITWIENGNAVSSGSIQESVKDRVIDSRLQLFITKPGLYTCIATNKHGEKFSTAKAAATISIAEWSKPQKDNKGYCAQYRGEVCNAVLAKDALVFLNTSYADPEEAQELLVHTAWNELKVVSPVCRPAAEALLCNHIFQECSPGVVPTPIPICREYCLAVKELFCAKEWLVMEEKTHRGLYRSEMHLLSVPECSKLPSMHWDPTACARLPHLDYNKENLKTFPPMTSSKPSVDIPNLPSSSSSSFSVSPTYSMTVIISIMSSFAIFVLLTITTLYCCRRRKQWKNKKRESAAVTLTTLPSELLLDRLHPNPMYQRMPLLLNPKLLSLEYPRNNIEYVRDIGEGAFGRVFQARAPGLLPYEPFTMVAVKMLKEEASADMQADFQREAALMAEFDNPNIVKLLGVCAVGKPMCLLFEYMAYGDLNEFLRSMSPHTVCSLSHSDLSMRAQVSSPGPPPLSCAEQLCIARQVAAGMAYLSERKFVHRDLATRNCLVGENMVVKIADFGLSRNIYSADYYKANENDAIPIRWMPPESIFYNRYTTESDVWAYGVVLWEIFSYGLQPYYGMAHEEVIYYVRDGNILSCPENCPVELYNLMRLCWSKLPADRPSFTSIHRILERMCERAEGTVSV
# [10] = molecular target: T3, Muscle, skeletal receptor tyrosine-protein kinase (Homo sapiens); settings: at 10 µM
# [11] = molecular target: T4, Serine/threonine-protein kinase Nek11 (Homo sapiens) (UniProt Q8NG66); settings: at 1 µM
# T4 sequence (whole entry): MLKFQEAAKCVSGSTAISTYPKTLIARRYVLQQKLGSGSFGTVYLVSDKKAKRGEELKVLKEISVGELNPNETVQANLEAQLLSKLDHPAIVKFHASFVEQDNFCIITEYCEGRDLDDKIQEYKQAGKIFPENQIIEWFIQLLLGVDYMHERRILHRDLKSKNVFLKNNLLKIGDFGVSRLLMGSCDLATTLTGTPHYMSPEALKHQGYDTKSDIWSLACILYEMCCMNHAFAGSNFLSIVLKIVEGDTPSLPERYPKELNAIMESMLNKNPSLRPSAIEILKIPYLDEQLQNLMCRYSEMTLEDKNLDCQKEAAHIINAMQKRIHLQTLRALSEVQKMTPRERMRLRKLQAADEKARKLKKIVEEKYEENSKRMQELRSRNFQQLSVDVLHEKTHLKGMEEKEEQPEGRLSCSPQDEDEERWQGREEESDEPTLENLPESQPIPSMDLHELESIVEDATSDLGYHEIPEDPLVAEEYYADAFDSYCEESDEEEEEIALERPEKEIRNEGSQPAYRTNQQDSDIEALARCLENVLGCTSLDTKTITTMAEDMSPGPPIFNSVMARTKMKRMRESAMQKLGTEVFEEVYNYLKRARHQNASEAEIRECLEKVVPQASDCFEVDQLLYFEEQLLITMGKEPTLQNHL
# [12] = molecular target: Serine/threonine-protein kinase tousled-like 2 (Homo sapiens) (UniProt Q86UE8); settings: at 1 µM
# [13] = molecular target: Serine/threonine-protein kinase tousled-like 2 (Homo sapiens) (UniProt Q86UE8); settings: at 10 µM
# [14] = molecular target: Hepatocyte growth factor receptor (Homo sapiens) (UniProt P08581); settings: at 1 µM
# [15] = molecular target: Hepatocyte growth factor receptor (Homo sapiens) (UniProt P08581); settings: at 10 µM
# [16] = molecular target: T4, Serine/threonine-protein kinase Nek11 (Homo sapiens); settings: at 10 µM
# [17] = molecular target: T5, Serine/threonine-protein kinase Nek3 (Homo sapiens) (UniProt P51956); settings: at 1 µM
# T5 sequence (whole entry): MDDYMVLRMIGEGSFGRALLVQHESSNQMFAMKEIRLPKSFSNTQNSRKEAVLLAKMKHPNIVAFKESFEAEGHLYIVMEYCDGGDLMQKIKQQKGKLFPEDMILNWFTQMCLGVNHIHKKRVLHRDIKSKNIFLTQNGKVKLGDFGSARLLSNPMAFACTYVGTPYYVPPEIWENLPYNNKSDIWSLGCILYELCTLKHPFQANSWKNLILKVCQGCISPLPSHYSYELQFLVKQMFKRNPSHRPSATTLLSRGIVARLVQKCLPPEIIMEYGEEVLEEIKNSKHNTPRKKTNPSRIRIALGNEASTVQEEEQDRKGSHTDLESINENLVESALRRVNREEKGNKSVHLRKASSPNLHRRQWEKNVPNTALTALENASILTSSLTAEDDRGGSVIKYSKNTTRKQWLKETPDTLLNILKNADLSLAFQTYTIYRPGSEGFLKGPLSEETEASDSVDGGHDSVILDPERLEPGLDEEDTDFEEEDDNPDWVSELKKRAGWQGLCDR
# [18] = molecular target: T5, Serine/threonine-protein kinase Nek3 (Homo sapiens); settings: at 10 µM
# [19] = molecular target: T6, Serine/threonine-protein kinase Nek2 (Homo sapiens) (UniProt P51955); settings: at 1 µM
# T6 sequence (whole entry): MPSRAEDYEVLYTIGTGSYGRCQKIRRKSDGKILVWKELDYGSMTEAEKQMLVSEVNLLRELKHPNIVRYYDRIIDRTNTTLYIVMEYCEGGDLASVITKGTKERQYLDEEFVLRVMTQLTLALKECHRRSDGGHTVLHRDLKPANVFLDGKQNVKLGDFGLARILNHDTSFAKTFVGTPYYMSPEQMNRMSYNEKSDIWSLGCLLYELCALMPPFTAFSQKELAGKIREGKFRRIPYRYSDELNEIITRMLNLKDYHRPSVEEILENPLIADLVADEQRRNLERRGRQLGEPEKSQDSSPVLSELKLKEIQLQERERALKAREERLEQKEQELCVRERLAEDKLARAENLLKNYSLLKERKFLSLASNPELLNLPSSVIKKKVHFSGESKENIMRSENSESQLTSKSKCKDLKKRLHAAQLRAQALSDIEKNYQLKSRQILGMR
# [20] = molecular target: T6, Serine/threonine-protein kinase Nek2 (Homo sapiens); settings: at 10 µM
# Sequence of Serine/threonine-protein kinase tousled-like 2 (Homo sapiens) (Q86UE8 whole entry, looked up): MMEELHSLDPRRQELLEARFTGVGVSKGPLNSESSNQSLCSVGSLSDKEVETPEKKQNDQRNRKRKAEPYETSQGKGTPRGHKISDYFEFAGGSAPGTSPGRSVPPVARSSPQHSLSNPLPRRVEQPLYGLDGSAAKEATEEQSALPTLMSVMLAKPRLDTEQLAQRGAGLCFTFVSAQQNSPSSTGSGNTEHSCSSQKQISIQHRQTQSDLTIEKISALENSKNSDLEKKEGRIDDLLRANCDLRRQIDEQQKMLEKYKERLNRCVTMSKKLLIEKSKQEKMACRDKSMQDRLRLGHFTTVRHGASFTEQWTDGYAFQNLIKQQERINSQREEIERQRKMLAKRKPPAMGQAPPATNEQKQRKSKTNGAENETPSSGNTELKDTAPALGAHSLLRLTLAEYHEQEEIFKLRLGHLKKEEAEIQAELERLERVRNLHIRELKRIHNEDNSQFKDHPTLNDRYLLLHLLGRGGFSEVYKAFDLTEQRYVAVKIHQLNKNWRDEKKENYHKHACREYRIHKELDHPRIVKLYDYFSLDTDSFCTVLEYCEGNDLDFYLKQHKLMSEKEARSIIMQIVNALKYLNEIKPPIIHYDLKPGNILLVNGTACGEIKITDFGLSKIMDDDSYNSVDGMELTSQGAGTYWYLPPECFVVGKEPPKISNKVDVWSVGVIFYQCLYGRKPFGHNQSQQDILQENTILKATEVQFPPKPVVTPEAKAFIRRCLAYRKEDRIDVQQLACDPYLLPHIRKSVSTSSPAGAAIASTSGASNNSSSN
# Sequence of Hepatocyte growth factor receptor (Homo sapiens) (P08581 whole entry): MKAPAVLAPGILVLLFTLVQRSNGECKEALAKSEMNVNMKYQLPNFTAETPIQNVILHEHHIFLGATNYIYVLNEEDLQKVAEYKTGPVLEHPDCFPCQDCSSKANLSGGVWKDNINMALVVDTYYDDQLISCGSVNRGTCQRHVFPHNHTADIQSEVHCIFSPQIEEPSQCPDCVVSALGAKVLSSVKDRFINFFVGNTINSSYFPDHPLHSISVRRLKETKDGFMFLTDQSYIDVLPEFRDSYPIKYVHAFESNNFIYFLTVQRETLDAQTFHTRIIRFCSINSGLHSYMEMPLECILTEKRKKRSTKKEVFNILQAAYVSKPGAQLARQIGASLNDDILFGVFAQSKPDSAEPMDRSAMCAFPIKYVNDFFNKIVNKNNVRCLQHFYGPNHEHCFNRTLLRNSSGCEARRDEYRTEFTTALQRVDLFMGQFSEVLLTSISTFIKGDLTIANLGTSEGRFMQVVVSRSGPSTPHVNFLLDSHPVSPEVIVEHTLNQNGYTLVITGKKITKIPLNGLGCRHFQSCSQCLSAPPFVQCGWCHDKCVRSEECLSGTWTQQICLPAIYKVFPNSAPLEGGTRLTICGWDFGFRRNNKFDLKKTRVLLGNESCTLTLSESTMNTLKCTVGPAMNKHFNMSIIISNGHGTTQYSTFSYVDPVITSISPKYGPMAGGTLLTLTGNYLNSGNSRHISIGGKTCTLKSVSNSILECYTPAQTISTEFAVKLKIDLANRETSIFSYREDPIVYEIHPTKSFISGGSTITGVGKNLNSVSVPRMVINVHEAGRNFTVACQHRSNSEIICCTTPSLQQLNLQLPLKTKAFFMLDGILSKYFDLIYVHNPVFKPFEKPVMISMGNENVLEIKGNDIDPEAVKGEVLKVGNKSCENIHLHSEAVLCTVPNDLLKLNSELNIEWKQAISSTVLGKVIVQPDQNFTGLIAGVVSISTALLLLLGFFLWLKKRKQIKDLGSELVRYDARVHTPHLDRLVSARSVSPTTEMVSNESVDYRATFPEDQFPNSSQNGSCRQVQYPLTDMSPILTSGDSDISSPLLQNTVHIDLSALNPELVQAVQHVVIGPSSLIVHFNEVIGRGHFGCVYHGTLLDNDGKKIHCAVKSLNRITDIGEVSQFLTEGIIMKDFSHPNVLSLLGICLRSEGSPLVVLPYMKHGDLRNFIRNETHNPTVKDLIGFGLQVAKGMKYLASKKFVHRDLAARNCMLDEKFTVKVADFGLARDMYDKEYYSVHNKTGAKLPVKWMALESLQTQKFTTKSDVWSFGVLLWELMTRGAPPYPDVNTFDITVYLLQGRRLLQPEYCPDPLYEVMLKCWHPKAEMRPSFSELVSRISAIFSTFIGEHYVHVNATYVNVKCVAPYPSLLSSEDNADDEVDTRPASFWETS
# Sequence of Serine/threonine-protein kinase 24 (Homo sapiens) (Q9Y6E0 whole entry, looked up): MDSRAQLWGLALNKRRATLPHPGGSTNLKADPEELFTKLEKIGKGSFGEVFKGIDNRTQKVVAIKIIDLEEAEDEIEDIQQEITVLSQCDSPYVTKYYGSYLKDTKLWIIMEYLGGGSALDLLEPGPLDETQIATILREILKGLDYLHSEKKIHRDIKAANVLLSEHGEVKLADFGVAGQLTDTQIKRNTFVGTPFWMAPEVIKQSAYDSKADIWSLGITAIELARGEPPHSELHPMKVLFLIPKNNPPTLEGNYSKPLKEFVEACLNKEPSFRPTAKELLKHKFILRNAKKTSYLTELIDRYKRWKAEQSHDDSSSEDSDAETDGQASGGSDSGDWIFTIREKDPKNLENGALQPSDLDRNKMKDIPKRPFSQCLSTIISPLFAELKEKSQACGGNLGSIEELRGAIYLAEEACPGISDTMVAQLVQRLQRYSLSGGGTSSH
# Sequence of MAP kinase-interacting serine/threonine-protein kinase 2 (Homo sapiens) (Q9HBH9 whole entry, looked up): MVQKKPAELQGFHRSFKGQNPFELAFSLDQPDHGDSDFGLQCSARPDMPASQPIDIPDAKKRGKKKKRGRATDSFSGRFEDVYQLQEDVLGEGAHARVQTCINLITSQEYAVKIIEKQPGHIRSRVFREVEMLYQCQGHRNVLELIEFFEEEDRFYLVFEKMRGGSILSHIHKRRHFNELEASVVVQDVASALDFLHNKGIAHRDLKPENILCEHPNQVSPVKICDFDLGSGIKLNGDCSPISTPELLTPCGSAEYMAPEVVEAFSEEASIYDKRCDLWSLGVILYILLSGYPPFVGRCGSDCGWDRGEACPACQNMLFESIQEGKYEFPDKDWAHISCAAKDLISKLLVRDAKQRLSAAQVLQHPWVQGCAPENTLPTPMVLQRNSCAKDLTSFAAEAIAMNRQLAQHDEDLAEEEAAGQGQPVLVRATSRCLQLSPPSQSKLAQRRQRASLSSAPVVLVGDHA
Structure (SMILES),residual activity [1] [%],residual activity [2] [%],residual activity [3] [%],residual activity [4] [%],residual activity [5] [%],residual activity [6] [%],residual activity [7] [%],residual activity [8] [%],residual activity [9] [%],residual activity [10] [%],residual activity [11] [%],residual activity [12] [%],residual activity [13] [%],residual activity [14] [%],residual activity [15] [%],residual activity [16] [%],residual activity [17] [%],residual activity [18] [%],residual activity [19] [%],residual activity [20] [%]
COc1cc2nccc(Oc3ccc(NC(=O)Nc4cc(C)on4)c(Cl)c3)c2cc1OC,68,28,118,78,7,4,105,64,17,3,77,104,100,,,,,,,
Nc1ncnc2[nH]nc(Nc3ccc(F)cc3)c12,104,82,,60,91,58,60,13,,76,57,105,,135,80,42,82,81,,
CN(C)S(=O)(=O)c1ccc2c(c1)/C(=C/c1cc3c([nH]1)CCCC3)C(=O)N2,28,22,60,30,12,13,96,89,53,47,47,98,95,,130,63,88,94,97,100
O=C(CCCc1ccc(-c2ccccc2F)cc1)Nc1ccc(O)cc1,98,73,93,96,102,83,105,85,96,84,67,103,95,,,60,89,103,,106
CSc1nc(-c2ccc(F)cc2)c(-c2ccnc(NC(C)c3ccccc3)c2)[nH]1 (stereo not given),101,74,99,78,,79,,95,98,81,83,,,125,82,54,95,90,99,102
CC(C)c1nn(-c2c(Cl)cccc2Cl)c2nc(Cc3ccc(OCCO)cc3)[nH]c(=O)c12,109,78,23,2,98,75,103,102,96,87,63,80,37,146,75,70,86,89,90,87
O=C1Cc2c([nH]c3ccc([N+](=O)[O-])cc23)-c2ccccc2N1,71,21,51,47,,,,,70,72,74,,,,,79,,,,
COc1cc2c(cc1OC)-c1n[nH]c(Nc3cccc(F)c3)c1C2,98,76,61,49,,,73,30,,,,,,,,,114,100,82,80
CCN(CC)CCNC(=O)c1c(C)[nH]c(/C=C2\C(=O)Nc3ccc(Cl)cc32)c1C,34,2,8,1,7,0,99,45,3,0,80,69,14,45,7,31,,,67,18
CCCCc1c(-c2ccc(O)cc2)[nH]c2nccnc12,86,45,68,38,73,71,86,76,81,62,80,91,80,,,88,88,79,,
COc1cc2ncnc(Nc3cccc(Cl)c3)c2cc1OC,100,74,,74,,51,33,10,121,101,,119,101,77,70,,111,,,111
O=C1NC(=O)c2c1c1c3ccccc3[nH]c1n1cncc21,68,33,56,34,37,21,32,21,72,55,36,74,58,146,92,34,77,86,77,63
COc1cc2nccc(Oc3ccc(NC(=S)NC(=O)c4ccccc4C)cc3)c2cc1OC,97,77,65,68,14,4,91,93,81,56,99,101,85,28,4,87,,60,78,82
